This note sets out measurements from PubChem BioAssay (Tox21).

The structures appear in SMILES notation. Records with an inconclusive call do not appear. The source made the active and inactive calls. Unless noted, calls follow the shape of the full dose curve.

Assay [1] is described as follows: Nuclear factor erythroid 2-related factor 2/antioxidant responsive element (Nrf2/ARE) small molecule agonists: qHTS cell viability counter screen in human keratinocytes (AID 1919968; active = well fitted curve in the direction sought with a large enough effect in the repeat runs; an effect the other way counts as inactive or inconclusive; also: nearly all actives have a fitted effect of over 55% in size). An outline of the steps: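 KeratinoSens HaCaT cells, 1,500/well, preincubated 5 h, then exposed to compounds in DMSO for 23 h at 37 C/5% CO2. Viability read as CellTiter-Fluor fluorescence after 1 h, in the same wells as the ARE-luciferase read.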
In general terms: In qHTS, concentration-response curves come from the screen itself.

Assay [2] in a line: Nuclear factor erythroid 2-related factor 2/antioxidant responsive element (Nrf2/ARE) small molecule agonists: luciferase reporter gene qHTS assay in human keratinocytes (AID 1919969). Also: nearly all actives have a fitted effect of over 35% in size. Also: potency is read from the fitted curve at half-maximal effect. In general terms: Reporter assays use an easily measured gene product as a stand-in for the process of interest.
For assay [3], the target named is Gonadotropin-releasing hormone receptor (Homo sapiens) (UniProt P30968). The assay is described as follows: Human gonadotropin-releasing hormone receptor (GnRHR) small molecule agonists, calcium flux assay in GnRHR-HEK293 cells (AID 1920063). Also: nearly all actives have a fitted effect of over 35% in size. In outline:
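HEK293 cells stably expressing human GnRHR were dye-loaded for 1 h at 37 C. Compound was added in agonist mode and fluorescence (Ex/Em 480/540) recorded kinetically for 3 min. Fifteen concentrations, triplicates.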

The target of assay [4] is KiSS-1 receptor (Homo sapiens) (UniProt Q969F8). The assay is described as follows: Human kisspeptin (KISS1R) small molecule agonists, calcium flux assay in KISS1R-HEK293 cells (AID 1920064; active = well fitted curve in the direction sought with a large enough effect in the repeat runs; an effect the other way counts as inactive or inconclusive). In outline:
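HEK293 cells stably expressing human KISS1R were loaded with calcium dye for 1 h at 37 C, then given compound; fluorescence (Ex/Em 480/540) was read kinetically for 3 min. Fifteen concentrations, triplicate.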
On the technique in general: Calcium flux is commonly read through the fluorescence of an indicator in the cells.

The nature of assay [5]: G protein-coupled receptor (GPCR) small molecule agonists, calcium flux assay: HEK293 wild type cell line counter screen (AID 1920065). An outline of the steps:
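Wild-type HEK293 cells plated 18 h, loaded with calcium dye 1 h at 37 C, then compounds added in agonist mode (ATP as positive control). Kinetic fluorescence Ex/Em 480/540 recorded 3 min at 1 sec intervals; 15 concentrations, triplicate.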

A short description of assay [6]: p53 small molecule agonists, cell-based qHTS assay with rat liver microsomes (AID 1963578). An outline of the steps: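 Compound in DMSO added to p53RE-bla cells 5 h post-plating; rat microsomes/NADPH 0.5 mg/mL final; 16 h, 37 C; LiveBLAzer 2 h RT.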
The nature of assay [7]: p53 small molecule agonists, cell-based qHTS assay with human liver microsomes: qHTS cell viability counter screen (AID 1963579). Also: nearly all actives have a fitted effect of over 45% in size. An outline of the steps:
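HLM-supplemented (0.5 mg/mL final) and NADPH-supplemented (0.5 mg/mL final) p53RE-bla cultures, 4,000 cells per well, were dosed with compounds in DMSO for 16 h at 37 C; luminescent ATP detection (CellTiter-Glo, 30 min, room temperature) quantified surviving cells.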

Assay [8] in a line: p53 small molecule agonists, cell-based qHTS assay with rat liver microsomes: qHTS cell viability counter screen (AID 1963580). Also: nearly all actives have a fitted effect of over 45% in size. In outline:
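In HCT-116 cells carrying a p53 response element-bla reporter, compounds were metabolically activated in situ by rat liver microsomes with NADPH over 16 h. Cell ATP content then served as the cytotoxicity measure.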

The nature of assay [9]: p53 small molecule agonists, cell-based qHTS assay (AID 1963582; active = well fitted activation curve with a large enough effect in the signal ratio in the repeat runs, not every such curve was filed as active; the % refers to the signal ratio). An outline of the steps: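 p53RE-bla reporter cells, compounds added in DMSO after 5 h plating, incubated 16 h at 37 C. Beta-lactamase read via 2 h room-temperature LiveBLAzer B/G FRET substrate, fluorescence intensity.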
The target in assay [10] is Muscarinic acetylcholine receptor M1 (Homo sapiens) (UniProt P11229). The assay is described as follows: Cholinergic receptor muscarinic 1 (CHRM1) small molecule antagonists, cell-based qHTS assay (AID 1963588). Also: nearly all actives have a fitted effect of over 40% in size. An outline of the steps: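 CHRM1-CHO calcium-flux assay, antagonist mode. Cells were seeded 18 h, dye-loaded 1 h at 37 C and given compound for 5 min at RT, then acetylcholine was added at 50nM. FDSS fluorescence was read 3 min; 15 concentrations, three runs.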

Assay [11] shares this target. The experiment in a line: Cholinergic receptor muscarinic 1 (CHRM1) small molecule agonists, cell-based qHTS assay (AID 1963589). Also: nearly all actives have a fitted effect of over 35% in size. In outline: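 CHO cells stably expressing human CHRM1 were loaded with calcium dye for 1 h at 37 C, then compound was added in agonist mode. Intracellular calcium fluorescence was followed kinetically at 1 s intervals. Fifteen concentrations were tested in three independent runs.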

Assay [12] is described as follows: cAMP Responsive Elements (CRE) small molecule agonists, cell-based qHTS assay (AID 1963590). In outline:
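CRE-bla HEK 293T cells, 2,000/well in DMEM with 10% dialyzed FBS and 25 mM HEPES, pre-incubated 18 h at 37 C, then exposed to compound 3 h at 37 C. Beta-lactamase reporter read with LiveBLAzer B/G FRET substrate after 2 h at room temperature.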

A short description of assay [13]: cAMP Responsive Elements (CRE) small molecule antagonists, cell-based qHTS assay (AID 1963591; active = well fitted inhibition curve with a large enough effect in the signal ratio in the repeat runs, not every such curve was filed as active; the % refers to the signal ratio). In outline: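 CRE-bla HEK293T cells plated 18 h, then given compound plus NKH477 at 0.25 uM final for 3 h at 37C. Beta-lactamase reporter read with LiveBLAzer B/G FRET substrate after 2 h at room temperature.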
A short description of assay [14]: p53 small molecule agonists, cell-based qHTS assay: qHTS cell viability counter screen (AID 1963581). Also: nearly all actives have a fitted effect of over 45% in size. In outline: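 p53RE-bla HCT-116 cells, compounds added 5 h after plating and incubated 16 h at 37 C. Cytotoxicity measured in the same wells as intracellular ATP by CellTiter-Glo luminescence after 30 min at room temperature.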
Assay [15] addresses 5-hydroxytryptamine receptor 2A (Homo sapiens) (UniProt P28223). The assay is described as follows: 5-hydroxytryptamine receptor 2A (HTR2A) small molecule antagonists, cell-based qHTS assay (AID 1963586). Also: nearly all actives have a fitted effect of over 45% in size. An outline of the steps: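 Antagonist-mode intracellular calcium assay: DOI (4 nM) added after 5 min compound pre-incubation at room temperature to dye-loaded HTR2A-CHO cells. Fluorescence followed for 3 min, sampled every second.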

Assay [16] has the same target. The assay is described as follows: 5-hydroxytryptamine receptor 2A (HTR2A) small molecule agonists, cell-based qHTS assay (AID 1963587). Also: nearly all actives have a fitted effect of over 30% in size. In outline: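 HTR2A-CHO cells, plated 18 h at 37 C/5% CO2, dye-loaded 1 h at 37 C; compounds in DMSO added by pin tool (agonist mode). Intracellular calcium flux read as kinetic fluorescence on FDSS over 2 min at 1 s intervals.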

In assay [17] the target is Beta-2 adrenergic receptor (Homo sapiens) (UniProt P07550). The experiment in a line: Adrenergic beta2 receptor (ADRB2) small molecule antagonists, cell-based qHTS assay (AID 1963592). Also: series mostly up to about 92 µM; nearly all actives have a fitted effect of over 50% in size. In outline:
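Cells (CHO, stable ADRB2 overexpression) incubated 18-20hr at 37C; compounds added from DMSO; agonist mix (1nM isoproterenol, 100uM IBMX, 25uM Ro-20-1724) added; 0.5hr RT; d2-cAMP and anti-cAMP-cryptate added; 1hr RT; 665/615 nm read.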

Assay [18] addresses D(2) dopamine receptor (Homo sapiens) (UniProt P14416). The assay is described as follows: Dopamine D2 receptor (DRD2) small molecule agonists, cell-based qHTS assay (AID 1963594). Also: nearly all actives have a fitted effect of over 35% in size. In outline:
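HEK293 cells stably expressing DRD2 were cultured 24 h at 37 C, then given Ro20-1724 (0.1 mM final) and compounds for 10 min at room temperature. NKH477 (200nM) was then added for 30 min. cAMP was read by HTRF.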

For assay [19] the target is unchanged. The experiment in a line: Dopamine D2 receptor (DRD2) small molecule antagonists, cell-based qHTS assay (AID 1963595; active = well fitted inhibition curve with a large enough effect in the signal ratio in the repeat runs, with a control signal flat; the % refers to the signal ratio). In outline:
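HEK293 cells stably expressing DRD2 were preincubated with 0.1 mM Ro20-1724, then with compound for 10 min at room temperature. Cells were stimulated with 200 nM NKH477 plus 12 nM quinpirole for 30 min, and cAMP was read by HTRF.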

Chain of 5-hydroxytryptamine receptor 2A (Homo sapiens) (P28223 whole entry, looked up): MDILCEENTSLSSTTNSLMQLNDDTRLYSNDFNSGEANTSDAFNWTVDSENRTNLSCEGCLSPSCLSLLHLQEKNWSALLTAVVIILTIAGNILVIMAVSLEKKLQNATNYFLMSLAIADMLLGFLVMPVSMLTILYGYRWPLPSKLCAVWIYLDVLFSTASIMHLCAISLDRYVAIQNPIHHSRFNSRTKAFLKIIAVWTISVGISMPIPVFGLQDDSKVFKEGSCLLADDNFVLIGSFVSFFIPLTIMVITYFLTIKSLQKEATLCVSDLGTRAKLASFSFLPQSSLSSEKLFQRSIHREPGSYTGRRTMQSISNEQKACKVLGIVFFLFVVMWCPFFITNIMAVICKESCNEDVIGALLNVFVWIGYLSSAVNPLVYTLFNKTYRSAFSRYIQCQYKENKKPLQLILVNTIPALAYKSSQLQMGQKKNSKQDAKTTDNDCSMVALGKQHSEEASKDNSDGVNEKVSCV
Chain of D(2) dopamine receptor (Homo sapiens) (P14416 whole entry, looked up): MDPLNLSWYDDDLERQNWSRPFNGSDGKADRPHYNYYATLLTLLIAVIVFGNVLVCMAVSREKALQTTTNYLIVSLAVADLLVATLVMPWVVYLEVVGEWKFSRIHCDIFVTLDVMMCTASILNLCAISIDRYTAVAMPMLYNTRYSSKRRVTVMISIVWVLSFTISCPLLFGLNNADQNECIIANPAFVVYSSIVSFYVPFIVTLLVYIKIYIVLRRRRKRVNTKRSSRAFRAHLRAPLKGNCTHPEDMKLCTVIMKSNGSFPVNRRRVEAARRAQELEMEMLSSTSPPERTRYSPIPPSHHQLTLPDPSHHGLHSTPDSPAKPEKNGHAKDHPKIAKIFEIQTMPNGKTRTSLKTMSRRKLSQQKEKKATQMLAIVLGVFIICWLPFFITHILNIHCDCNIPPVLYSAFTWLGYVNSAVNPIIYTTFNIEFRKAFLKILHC
Chain of Gonadotropin-releasing hormone receptor (Homo sapiens) (P30968 whole entry, looked up): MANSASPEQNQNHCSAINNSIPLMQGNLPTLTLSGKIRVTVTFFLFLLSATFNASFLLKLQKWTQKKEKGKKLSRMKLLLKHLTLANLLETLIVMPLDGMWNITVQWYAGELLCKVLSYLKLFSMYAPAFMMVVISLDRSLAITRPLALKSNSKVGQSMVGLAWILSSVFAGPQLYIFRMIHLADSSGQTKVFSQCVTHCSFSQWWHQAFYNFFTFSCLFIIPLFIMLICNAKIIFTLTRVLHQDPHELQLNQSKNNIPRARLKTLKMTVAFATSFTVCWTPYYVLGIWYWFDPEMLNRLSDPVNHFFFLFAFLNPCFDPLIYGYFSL
Chain of Muscarinic acetylcholine receptor M1 (Homo sapiens) (P11229 whole entry, looked up): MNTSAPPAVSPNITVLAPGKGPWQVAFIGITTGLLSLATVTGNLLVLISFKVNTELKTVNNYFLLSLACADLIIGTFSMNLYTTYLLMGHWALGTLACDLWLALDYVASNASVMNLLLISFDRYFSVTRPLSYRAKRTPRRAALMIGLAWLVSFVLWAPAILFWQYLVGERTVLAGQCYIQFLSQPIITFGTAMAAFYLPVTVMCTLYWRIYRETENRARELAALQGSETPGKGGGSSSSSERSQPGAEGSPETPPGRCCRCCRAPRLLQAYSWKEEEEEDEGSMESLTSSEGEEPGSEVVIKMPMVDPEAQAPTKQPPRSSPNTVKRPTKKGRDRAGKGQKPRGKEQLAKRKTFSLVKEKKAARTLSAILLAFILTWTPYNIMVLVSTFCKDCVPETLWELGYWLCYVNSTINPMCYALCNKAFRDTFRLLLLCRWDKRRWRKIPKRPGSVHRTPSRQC
Chain of Beta-2 adrenergic receptor (Homo sapiens) (P07550 whole entry, looked up): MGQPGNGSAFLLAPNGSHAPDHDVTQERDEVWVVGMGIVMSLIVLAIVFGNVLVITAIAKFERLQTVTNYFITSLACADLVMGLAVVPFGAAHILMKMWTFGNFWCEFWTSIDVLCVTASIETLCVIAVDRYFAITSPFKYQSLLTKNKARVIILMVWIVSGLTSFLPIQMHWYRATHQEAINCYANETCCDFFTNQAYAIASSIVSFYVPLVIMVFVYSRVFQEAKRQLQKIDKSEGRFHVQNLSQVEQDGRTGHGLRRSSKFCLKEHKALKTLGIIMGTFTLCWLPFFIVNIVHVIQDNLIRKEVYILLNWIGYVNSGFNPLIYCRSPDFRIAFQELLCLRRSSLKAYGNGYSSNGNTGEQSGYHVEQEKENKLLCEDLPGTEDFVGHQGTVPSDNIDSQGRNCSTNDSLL
Chain of KiSS-1 receptor (Homo sapiens) (Q969F8 whole entry, looked up): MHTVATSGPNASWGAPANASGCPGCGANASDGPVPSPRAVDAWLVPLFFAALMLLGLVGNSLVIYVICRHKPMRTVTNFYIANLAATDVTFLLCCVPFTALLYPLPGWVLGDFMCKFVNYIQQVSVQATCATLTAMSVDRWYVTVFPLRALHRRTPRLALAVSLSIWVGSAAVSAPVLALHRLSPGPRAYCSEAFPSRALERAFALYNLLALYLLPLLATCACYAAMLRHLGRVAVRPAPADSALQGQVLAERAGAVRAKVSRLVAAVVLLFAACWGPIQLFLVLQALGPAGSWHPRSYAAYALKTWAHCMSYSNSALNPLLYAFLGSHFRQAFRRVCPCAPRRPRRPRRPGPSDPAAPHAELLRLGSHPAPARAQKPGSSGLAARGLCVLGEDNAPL

On to `CN(C)CCc1c[nH]c2cccc(O)c12`, for which the Potency entry in assay [1], in assay [3], in assay [4], in assay [5], in [6] and in assay [7] was “inactive” each time. The Potency entry in assay [8], in assay [9], in [10], in assay [11], in [12] and in assay [13] was “inactive” in each case. Further, the Potency in [2] was 67.9 µM (active).
For the molecule `O=C(CCl)NCO`, the Potency entry in assay [1], in [2], in assay [3], in assay [4], in assay [5] and in assay [6] was “inactive” each time. Moreover, the Potency result in assay [8], in assay [14], in assay [9], in [15], in assay [16] and in [10] was “inactive” throughout. Moreover, the Potency entry in assay [11], in [12], in assay [13], in [17] and in assay [18] was “inactive” each time.
Turning to `CC(Cl)(Cl)[N+](=O)[O-]`, the Potency result in assay [1], in assay [2], in assay [3], in assay [4], in [5] and in [6] was “inactive” each time. The Potency entry in assay [7], in assay [14], in [9], in assay [15], in assay [16] and in assay [10] was “inactive” in each case. Further, the Potency entry in assay [12], in assay [13], in assay [17], in [18] and in assay [19] was “inactive” each time.
`CO/N=C(/C1=NOCCO1)c1ccccc1Oc1ncnc(Oc2ccccc2Cl)c1F`: the Potency entry in assay [1], in assay [2], in assay [3], in assay [4], in assay [5] and in assay [6] was “inactive” in each case. Moreover, the Potency entry in assay [7], in assay [8], in assay [16], in assay [10], in [11] and in assay [13] was “inactive” throughout. For the same molecule, the Potency entry in [17] and in assay [19] was “inactive” throughout.
As to `Cc1nc(N)nc(N)n1`, the Potency result in assay [1], in assay [2], in [3], in [4], in assay [5] and in [6] was “inactive” each time. The Potency entry in [7], in [8], in assay [14], in [9], in assay [16] and in assay [10] was “inactive” throughout. The Potency entry in assay [11], in assay [13], in assay [17] and in [18] was “inactive” throughout.
On to `c1cc[c]([Sb]([c]2ccccc2)[c]2ccccc2)cc1`, for which the Potency entry in assay [1], in assay [3], in assay [4], in assay [5], in [6] and in [7] was “inactive” each time. In addition, the Potency result in [8], in assay [15], in assay [16], in assay [10], in assay [11] and in [18] was “inactive” in each case. Also, in assay [2], the Potency is 12.2 µM (active).
As to `C=CCc1ccc(OC(=O)Cc2ccccc2)c(OC)c1`, the Potency result in assay [1], in assay [2], in assay [3], in [4], in [5] and in assay [6] was “inactive” each time. The Potency result in [7], in assay [8], in [14], in assay [15], in assay [16] and in assay [10] was “inactive” each time. The Potency result in assay [11], in [12] and in assay [19] was “inactive” throughout.
Consider `CCC1COC(Cn2cncn2)(c2ccc(Cl)cc2Cl)O1` (stereo unspecified), for which the Potency entry in assay [1], in [2], in [3], in assay [4], in [5] and in assay [6] was “inactive” throughout. For the same molecule, the Potency result in assay [7], in [8], in [14], in [9], in assay [15] and in assay [16] was “inactive” each time. In addition, the Potency entry in assay [10], in assay [11], in [18] and in [19] was “inactive” throughout.
